The supplement of paper PMC4466140

Experiments:
Assay in all cases: SPOT peptide array binding signal intensity (averaged, normalized) (arbitrary units (background-subtracted, floor 0; scale differs between SH3 domains)); higher = stronger binding of the SH3 domain to the peptide
AgAbp1 = target: AgAbp1
Procedure, shortened: (§1)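 E. coli BL21(DE3) was used to express GST-fused SH3 domains from four yeast species, which were then purified on glutathione Sepharose. These were incubated at 10 μg/ml in TBS-based blocking buffer overnight at 4°C on cellulose membranes carrying synthetic 15-mer peptides, in which cysteines were replaced by serines. Binding signal is the replicate average of normalized, background-subtracted spot intensity, in arbitrary units that differ between domains.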

AgBbc1 = target: AgBbc1
Procedure, shortened: as §1

AgBem1-D1 = target: AgBem1-D1
Procedure, shortened: as §1

AgBzz1-D1 = target: AgBzz1-D1
Procedure, shortened: as §1

AgBzz1-D2 = target: AgBzz1-D2
Procedure, shortened: as §1

AgCyk3 = target: AgCyk3
Procedure, shortened: as §1

AgFus1 = target: AgFus1
Procedure, shortened: as §1

AgHof1 = target: AgHof1
Procedure, shortened: as §1

AgHse1 = target: AgHse1
Procedure, shortened: as §1

AgLsb1 = target: AgLsb1
Procedure, shortened: as §1

AgLsb4 = target: AgLsb4
Procedure, shortened: as §1

AgMyo5 = target: AgMyo5
Procedure, shortened: as §1

AgNbp2 = target: AgNbp2
Procedure, shortened: as §1

AgRvs167 = target: AgRvs167
Procedure, shortened: as §1

AgSho1 = target: AgSho1
Procedure, shortened: as §1

AgSla1-D1-D2 = target: AgSla1-D1-D2
Procedure, shortened: as §1

AgSla1-D3 = target: AgSla1-D3
Procedure, shortened: as §1

CaAbp1-D1 = target: CaAbp1-D1
Procedure, shortened: as §1

CaAbp1-D2 = target: CaAbp1-D2
Procedure, shortened: as §1

CaBbc1 = target: CaBbc1
Procedure, shortened: as §1

CaBem1-D1 = target: CaBem1-D1
Procedure, shortened: as §1

CaBzz1-D1 = target: CaBzz1-D1
Procedure, shortened: as §1

CaBzz1-D2 = target: CaBzz1-D2
Procedure, shortened: as §1

CaCyk3 = target: CaCyk3
Procedure, shortened: as §1

CaFus1 = target: CaFus1
Procedure, shortened: as §1

CaHof1 = target: CaHof1
Procedure, shortened: as §1

CaHse1 = target: CaHse1
Procedure, shortened: as §1

CaLsb1 = target: CaLsb1
Procedure, shortened: as §1

CaLsb4 = target: CaLsb4
Procedure, shortened: as §1

CaMyo5 = target: CaMyo5
Procedure, shortened: as §1

CaNbp2 = target: CaNbp2
Procedure, shortened: as §1

CaRvs167 = target: CaRvs167
Procedure, shortened: as §1

CaRvs167-3 = target: CaRvs167-3
Procedure, shortened: as §1

CaSho1 = target: CaSho1
Procedure, shortened: as §1

CaSla1-D1-D2 = target: CaSla1-D1-D2
Procedure, shortened: as §1

CaSla1-D3 = target: CaSla1-D3
Procedure, shortened: as §1

ScAbp1 = target: ScAbp1
Procedure, shortened: as §1

ScBbc1 = target: ScBbc1
Procedure, shortened: as §1

ScBem1-D1 = target: ScBem1-D1
Procedure, shortened: as §1

ScBzz1-D1 = target: ScBzz1-D1
Procedure, shortened: as §1

ScBzz1-D2 = target: ScBzz1-D2
Procedure, shortened: as §1

ScCyk3 = target: ScCyk3
Procedure, shortened: as §1

ScFus1 = target: ScFus1
Procedure, shortened: as §1

ScHof1 = target: ScHof1
Procedure, shortened: as §1

ScHse1 = target: ScHse1
Procedure, shortened: as §1

ScLsb1 = target: ScLsb1
Procedure, shortened: as §1

ScLsb2 = target: ScLsb2
Procedure, shortened: as §1

ScLsb3 = target: ScLsb3
Procedure, shortened: as §1

ScLsb4 = target: ScLsb4
Procedure, shortened: as §1

ScMyo3 = target: ScMyo3
Procedure, shortened: as §1

ScMyo5 = target: ScMyo5
Procedure, shortened: as §1

ScNbp2 = target: ScNbp2
Procedure, shortened: as §1

ScPex13 = target: ScPex13
Procedure, shortened: as §1

ScRvs167 = target: ScRvs167
Procedure, shortened: as §1

ScSho1 = target: ScSho1
Procedure, shortened: as §1

ScSla1-D1-D2 = target: ScSla1-D1-D2
Procedure, shortened: as §1

ScSla1-D3 = target: ScSla1-D3
Procedure, shortened: as §1

SpAbp1-D1 = target: SpAbp1-D1
Procedure, shortened: as §1

SpBbc1 = target: SpBbc1
Procedure, shortened: as §1

SpBzz1-D1 = target: SpBzz1-D1
Procedure, shortened: as §1

SpBzz1-D2 = target: SpBzz1-D2
Procedure, shortened: as §1

SpCyk3 = target: SpCyk3
Procedure, shortened: as §1

SpHof1 = target: SpHof1
Procedure, shortened: as §1

SpHof1-2 = target: SpHof1-2
Procedure, shortened: as §1

SpHof1-3 = target: SpHof1-3
Procedure, shortened: as §1

SpHse1 = target: SpHse1
Procedure, shortened: as §1

SpLsb1 = target: SpLsb1
Procedure, shortened: as §1

SpLsb4 = target: SpLsb4
Procedure, shortened: as §1

SpMyo1 = target: SpMyo1
Procedure, shortened: as §1

SpNbp2 = target: SpNbp2
Procedure, shortened: as §1

SpPex13 = target: SpPex13
Procedure, shortened: as §1

SpRvs167 = target: SpRvs167
Procedure, shortened: as §1

SpSla1-D1-D2 = target: SpSla1-D1-D2
Procedure, shortened: as §1

SpSla1-D3 = target: SpSla1-D3
Procedure, shortened: as §1

B1: unnamed (peptide)
chain: AATTSTPPLPRRRAT
SPOT peptide array binding signal intensity (AgAbp1): 73
SPOT peptide array binding signal intensity (AgBbc1): 800
SPOT peptide array binding signal intensity (AgBem1-D1): ≤ 0
SPOT peptide array binding signal intensity (AgBzz1-D1): 188
SPOT peptide array binding signal intensity (AgBzz1-D2): 53.5
SPOT peptide array binding signal intensity (AgCyk3): 3
SPOT peptide array binding signal intensity (AgFus1): 5
SPOT peptide array binding signal intensity (AgHof1): 142
SPOT peptide array binding signal intensity (AgHse1): 21
SPOT peptide array binding signal intensity (AgLsb1): 464
SPOT peptide array binding signal intensity (AgLsb4): 5320
SPOT peptide array binding signal intensity (AgMyo5): 12.5
SPOT peptide array binding signal intensity (AgNbp2): ≤ 0
SPOT peptide array binding signal intensity (AgRvs167): 591
SPOT peptide array binding signal intensity (AgSho1): ≤ 0
SPOT peptide array binding signal intensity (AgSla1-D1-D2): 6
SPOT peptide array binding signal intensity (AgSla1-D3): ≤ 0
SPOT peptide array binding signal intensity (CaAbp1-D1): 142
SPOT peptide array binding signal intensity (CaAbp1-D2): 229
SPOT peptide array binding signal intensity (CaBbc1): 1600
SPOT peptide array binding signal intensity (CaBem1-D1): 11
SPOT peptide array binding signal intensity (CaBzz1-D1): 520
SPOT peptide array binding signal intensity (CaBzz1-D2): 362
SPOT peptide array binding signal intensity (CaCyk3): 60.5
SPOT peptide array binding signal intensity (CaFus1): 68
SPOT peptide array binding signal intensity (CaHof1): 8.75
SPOT peptide array binding signal intensity (CaHse1): ≤ 0
SPOT peptide array binding signal intensity (CaLsb1): 8.5
SPOT peptide array binding signal intensity (CaLsb4): 5270
SPOT peptide array binding signal intensity (CaMyo5): 8
SPOT peptide array binding signal intensity (CaNbp2): 94
SPOT peptide array binding signal intensity (CaRvs167): 700
SPOT peptide array binding signal intensity (CaRvs167-3): 1
SPOT peptide array binding signal intensity (CaSho1): 7
SPOT peptide array binding signal intensity (CaSla1-D1-D2): 906
SPOT peptide array binding signal intensity (CaSla1-D3): ≤ 0
SPOT peptide array binding signal intensity (ScAbp1): 109
SPOT peptide array binding signal intensity (ScBbc1): 726
SPOT peptide array binding signal intensity (ScBem1-D1): 3
SPOT peptide array binding signal intensity (ScBzz1-D1): 10.5
SPOT peptide array binding signal intensity (ScBzz1-D2): 9
SPOT peptide array binding signal intensity (ScCyk3): 16
SPOT peptide array binding signal intensity (ScFus1): ≤ 0
SPOT peptide array binding signal intensity (ScHof1): 9.75
SPOT peptide array binding signal intensity (ScHse1): 70
SPOT peptide array binding signal intensity (ScLsb1): 232
SPOT peptide array binding signal intensity (ScLsb2): 202
SPOT peptide array binding signal intensity (ScLsb3): 6300
SPOT peptide array binding signal intensity (ScLsb4): 2060
SPOT peptide array binding signal intensity (ScMyo3): ≤ 0
SPOT peptide array binding signal intensity (ScMyo5): ≤ 0
SPOT peptide array binding signal intensity (ScNbp2): 20
SPOT peptide array binding signal intensity (ScPex13): 1080
SPOT peptide array binding signal intensity (ScRvs167): 2000
SPOT peptide array binding signal intensity (ScSho1): ≤ 0
SPOT peptide array binding signal intensity (ScSla1-D1-D2): 760
SPOT peptide array binding signal intensity (ScSla1-D3): 11
SPOT peptide array binding signal intensity (SpAbp1-D1): 16
SPOT peptide array binding signal intensity (SpBbc1): 104
SPOT peptide array binding signal intensity (SpBzz1-D1): 877
SPOT peptide array binding signal intensity (SpBzz1-D2): ≤ 0
SPOT peptide array binding signal intensity (SpCyk3): 9
SPOT peptide array binding signal intensity (SpHof1): 178
SPOT peptide array binding signal intensity (SpHof1-2): 78.5
SPOT peptide array binding signal intensity (SpHof1-3): 66.5
SPOT peptide array binding signal intensity (SpHse1): 8.25
SPOT peptide array binding signal intensity (SpLsb1): 712
SPOT peptide array binding signal intensity (SpLsb4): 4540
SPOT peptide array binding signal intensity (SpMyo1): 113
SPOT peptide array binding signal intensity (SpNbp2): 1.5
SPOT peptide array binding signal intensity (SpPex13): 3
SPOT peptide array binding signal intensity (SpRvs167): 1970
SPOT peptide array binding signal intensity (SpSla1-D1-D2): 15.5
SPOT peptide array binding signal intensity (SpSla1-D3): ≤ 0
